Measured values as given in PubChem BioAssay AID1159580 (chemical genetic matrix, 2015).
In all, about 5,500 compounds went through this assay and about 2,000 (36%) were called active. Roughly 18% stayed inconclusive and do not appear here. Cut-off read from the data, not from the text of the source: active = normalized growth mostly below about 0.91 (no sharp cut-off); inconclusive = no clear call, values can overlap the other calls; inactive = mostly above about 0.92. The list shows a part of the results.

Test: chemical genetic growth profiling, strain panel (AID 1159580);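 note: tested at 20 µM; growth read once vehicle control cultures reached saturation at 30 °C; 1 = growth at the plate median or of vehicle wells; lower values mean less growth of the strain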
Conditions: S. cerevisiae deletion strains, growth OD

Measured: normalized growth

OC(Cn1cncn1)(Cn1cncn1)c1ccc(F)cc1F
active: locus YDR137W, strain rgp1, hits give low values 0.508
inactive: locus YAL013W, strain DEP1, hits give low values 0.968 | locus YAL021C, strain ccr4, hits give low values 0.972 | locus YAL026C, strain drs2, hits give low values 0.911 | locus YAL030W, strain snc1, hits give low values 1 | locus YBL061C, strain skt5, hits give low values 0.995 | locus YBR009C, strain hhf1, hits give low values 0.998 | locus YBR021W, strain FUR4, hits give low values 0.936 | locus YBR023C, strain chs3, hits give low values 1.01 | locus YBR171W, strain sec66, hits give low values 0.971 | locus YBR229C, strain ROT2, hits give low values 1 | locus YBR231C, strain swc5, hits give low values 0.981 | locus YBR279W, strain paf1, hits give low values 1 | locus YCL011C, strain gbp2, hits give low values 1.01 | locus YCL016C, strain dcc1, hits give low values 0.987 | locus YCL029C, strain bik1, hits give low values 0.984 | locus YCL061C, strain MRC1, hits give low values 0.987 | locus YCL069W, strain vba3, hits give low values 1 | locus YCR088W, strain abp1, hits give low values 1.01 | locus YDL005C, strain med2, hits give low values 0.966 | locus YDL035C, strain GPR1, hits give low values 0.991 | locus YDL040C, strain nat1, hits give low values 1 | locus YDL074C, strain BRE1, hits give low values 1.03 | locus YDL101C, strain DUN1, hits give low values 0.993 | locus YDL134C, strain PPH21, hits give low values 1 | locus YDL185W, strain tfp1, hits give low values 0.948 | locus YDL192W, strain arf1, hits give low values 0.998 | locus YDR001C, strain nth1, hits give low values 1.01 | locus YDR069C, strain doa4, hits give low values 0.971 | locus YDR101C, strain arx1, hits give low values 1 | locus YDR150W, strain NUM1, hits give low values 0.985 | locus YDR159W, strain sac3, hits give low values 0.956 | locus YDR162C, strain NBP2, hits give low values 0.971 | locus YDR195W, strain ref2 1.1 | locus YDR297W, strain sur2, hits give low values 1 | locus YDR318W, strain mcm21, hits give low values 0.986 | locus YDR334W, strain swr1, hits give low values 0.996 | locus YDR335W, strain msn5, hits give low values 1.01 | locus YDR388W, hits give low values 1 | locus YDR392W, strain spt3, hits give low values 0.853 | locus YDR502C, strain sam2, hits give low values 0.992 | locus YEL003W, strain gim4, hits give low values 0.999 | locus YEL037C, strain rad23, hits give low values 1 | locus YEL061C, strain CIN8 (second series), hits give low values 1.01 | locus YEL061C, strain CIN8, hits give low values 0.993 | locus YER015W, strain faa2, hits give low values 1.01 | locus YER016W, strain bim1, hits give low values 1 | locus YER110C, hits give low values 0.974 | locus YER111C, strain swi4, hits give low values 0.999 | locus YER155C, strain BEM2 (second series), hits give low values 0.99 | locus YER155C, strain BEM2, hits give low values 1 | locus YER167W, strain BCK2, hits give low values 1.01 | locus YFR010W, strain ubp6, hits give low values 0.982 | locus YGL078C, strain dbp3, hits give low values 0.997 | locus YGL086W, strain mad1, hits give low values 0.997 | locus YGL167C, strain pmr1, hits give low values 1 | locus YGL173C, strain kem1, hits give low values 1.01 | locus YGL227W, strain vid30, hits give low values 1.01 | locus YGL240W, strain doc1, hits give low values 0.995 | locus YGL248W, strain PDE1, hits give low values 1.02 | locus YGL253W, strain hxk2, hits give low values 0.99 | locus YGR078C, strain PAC10, hits give low values 1.02 | locus YGR135W, strain pre9, hits give low values 0.979 | locus YGR252W, strain gcn5, hits give low values 1 | locus YHR013C, strain ard1, hits give low values 0.957 | locus YHR027C, strain rpn1, hits give low values 1.01 | locus YHR030C, strain SLT2, hits give low values 0.987 | locus YHR079C, strain IRE1 (second series), hits give low values 0.985 | locus YHR094C, strain hxt1, hits give low values 1.01 | locus YHR129C, strain ARP1, hits give low values 1 | locus YHR142W, strain chs7, hits give low values 1 | locus YHR200W, strain rpn10, hits give low values 0.961 | locus YIL066C, strain RNR3, hits give low values 1 | locus YIL073C, strain SPO22, hits give low values 0.943 | locus YIL125W, strain kgd1, hits give low values 1.01 | locus YIR030C, strain dcg1, hits give low values 0.997 | locus YJL092W, strain hpr5, hits give low values 0.998 | locus YJL095W, strain BCK1 (second series), hits give low values 1 | locus YJL095W, strain BCK1, hits give low values 1.07 | locus YJL115W, strain asf1, hits give low values 0.996 | locus YJL129C, strain trk1, hits give low values 1.06 | locus YJL134W, strain LCB3, hits give low values 0.994 | locus YJL154C, strain vps35, hits give low values 1.01 | locus YJL164C, strain tpk1, hits give low values 0.992 | locus YJL166W, strain qcr8, hits give low values 1 | locus YJL168C, strain set2, hits give low values 0.992 | locus YJL187C, strain SWE1 (second series), hits give low values 1.03
